Results filed as inconclusive are left out. Calls of active or inactive are those of the source. Unless noted, the rule behind the calls is not given here.
What was measured:
[1] = qHTS profiling for inhibitors of Plasmodium falciparum (3D7) proliferation (AID 743322);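 note: infected erythrocytes exposed to compound for 72 h before lysis; 100% = DMSO vehicle wells and 0% = 0.29 µM artemisinin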; conditions: P. falciparum 3D7 proliferation; at 28.7 µM (top of the series)
How it was run: (§1)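 Parasite DNA was quantified by SYBR Green I fluorescence (ex 485, em 535 nm) after overnight lysis in saponin/Triton buffer at room temperature. Cultures at 0.3% parasitemia and 2.5% hematocrit were first exposed to compound for 72 h at 37 C; signals were normalised to artemisinin (0.29 uM) and vehicle wells.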

[2] = qHTS profiling for inhibitors of Plasmodium falciparum (DD2) proliferation (AID 743323); conditions: lower = more inhibition; at 28.7 µM (top of the series)
How it was run: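 Parasite DNA quantified by SYBR Green fluorescence (ex 485, em 535 nm) after saponin/Triton lysis and overnight dark incubation. Cultures: 0.3% parasitemia, 2.5% hematocrit, 72 h, 37 C; data scaled between DMSO and 0.29 uM artemisinin.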

[3] = qHTS profiling for inhibitors of Plasmodium falciparum (HB3) proliferation (AID 743324; active = well fitted curve in the direction sought with a large enough effect; an effect the other way counts as inactive or inconclusive;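 note: 100% = DMSO vehicle wells and 0% = artemisinin-treated control wells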); conditions: Plasmodium falciparum HB3 blood-stage proliferation; at 28.7 µM (top of the series)
How it was run: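 SYBR Green fluorescence (485 ex/535 em) of lysed cultures, incubated overnight at room temperature in the dark, quantifies parasite DNA. Infected erythrocytes at 0.3% parasitemia and 2.5% hematocrit were exposed 72 h; values normalized to DMSO and 0.29 uM artemisinin controls.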

[4] = qHTS profiling of the MIPE4 collection as inhibitors of Plasmodium falciparum (3D7) proliferation (AID 743344);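 note: scaled between DMSO vehicle wells and 0.29 µM artemisinin as full inhibition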; conditions: P. falciparum 3D7 in erythrocytes, SYBR Green DNA fluorescence, 72 h; at 28.5 µM (top of the series) unless noted
How it was run: as §1

[5] = qHTS profiling of the MIPE4 collection as inhibitors of Plasmodium falciparum (DD2) proliferation (AID 743345); conditions: P. falciparum Dd2 in erythrocytes, SYBR Green DNA, 72 h; at 28.5 µM (top of the series) unless noted
How it was run: as §1

[6] = qHTS profiling of the MIPE4 collection as inhibitors of Plasmodium falciparum (DD2) proliferation (Rep 2) (AID 743346); conditions: P. falciparum Dd2 in erythrocytes, SYBR Green DNA, 72 h; at 28.5 µM (top of the series) unless noted
How it was run: as §1

[7] = qHTS profiling of the MIPE4 collection as inhibitors of Plasmodium falciparum (HB3) proliferation (AID 743347);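 note: plate controls were DMSO vehicle wells for no effect and artemisinin wells for full effect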; conditions: P. falciparum HB3 in erythrocytes, SYBR Green DNA, 72 h; at 28.5 µM (top of the series) unless noted
How it was run: as §1

[8] = High-throughput drug toxicity screening in the BPDCN cell line Gen2.2 (AID 1224824); conditions: Gen2.2 BPDCN cells; at 45.8 µM (top of the series) unless noted;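 note: cells exposed to compounds for 48 h before reading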
How it was run: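 CellTiter-Glo luminescence after 48 h compound exposure of Gen2.2 cells; percent activity set with DMSO as 100% and bortezomib (9.2 uM final) as 0%. Cells seeded at 500 per well, RPMI + 10% FBS, 37 °C.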

[9] = High-throughput drug toxicity screening in the BPDCN cell line Cal-1 (AID 1224825); conditions: Cal-1 BPDCN cell viability, qHTS; at 45.8 µM (top of the series) unless noted
How it was run: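 Percent activity derived from CellTiter-Glo luminescence, scaling DMSO to 100% and 9.2 uM final bortezomib to 0%. BPDCN Cal-1 cells (500/well, RPMI plus 10% FBS) incubated with compounds 48 hours at 37C before reading.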

[10] = qHTS assay for measurement of the activity of small molecule inhibitors on Zika virus induced Caspase-3 activity in human iPSC derived neural progenitor cells (hNPCs) (AID 1224857; active = well fitted curve in the direction sought with a large enough effect; an effect the other way counts as inactive or inconclusive; note: nearly all actives have a fitted effect of over 65% in size; note: potency is the fitted concentration of half-maximal effect)
How it was run: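 After overnight (16–20 h) culture at 350 cells/well, hNPCs get compound, then ZIKV 2 FFU/cell one hour later. Six hours on, Caspase-Glo 3/7 is added and luminescence measured.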

Structure (SMILES) | remaining parasite growth % (stronger effect = lower value) [1] | activity, percent of control [2] | remaining proliferation (% of control), lower = more inhibition [3] | parasite growth, % of DMSO control [4] | parasite growth remaining, % of DMSO control (lower = more inhibition) [5] | parasite growth, % of control (lower = inhibition) [6] | growth, % of control [7] | cell viability, % of control (lower = more cytotoxic) [8] | viability (% of control) [9] | Potency [10]
O=C(O)c1ccc(-c2cc3cccnc3c(-c3ccc4nonc4c3)n2)cc1 | 98.1% | 92.9% | 93.9% | 15.8% | 53.9% | 37.1% | 3.01% | 30.2% | 18.7% | inactive
CC(C)C(=O)Nc1ncc(-c2cc(C(F)F)nn2-c2c(Cl)cccc2Cl)s1 | 0.0648% | -0.314% | -0.0078% | 9.88% | 13.6% | 18.7% | 11.3% | 113% | 6.45% | inactive
COc1cc2ncnc(-n3nc(-c4ccccn4)nc3N)c2cc1OC | 68.8% | 96.4% | 74% | 15.5% | 31.2% | 11.1% | 6.36% | 59.8% | 46.1% | inactive
CC(C)(C)COc1ccc(-n2cc(C(=O)O)cn2)cc1C#N | 28.3% | 88.8% | 91.7% | 75% | 90.1% | – | 67.6% | 112% | 106% | 14.8 µM (active)
C[C@H](NC(=O)C(=O)Nc1ccccc1C(C)(C)C)C(=O)N[C@@H](CC(=O)O)C(=O)COc1c(F)c(F)cc(F)c1F | – | – | – | 73.8% | 107% | 49.8% | 405% | 200% | 8.98% | 2.35 µM (active)
COc1ccc2c(Oc3ccc(NC(=O)c4c(C)n(CC(C)(C)O)n(-c5ccccc5)c4=O)nc3)ccnc2c1 | – | – | – | 9.27% | 18.1% | 37% | 8.88% | 29.7% | 17.2% | inactive
NC(=O)c1cnc(-c2ccc(C3(N)CCC3)cc2)c(-c2ccccc2)c1 | – | – | – | 55.3% | 65.3% | 30% | 75.7% | 80.1% | 67% | inactive
N#C[C@H]1C[C@H]2C[C@@H]2N1C(=O)[C@@H](N)C12CC3CC(CC(O)(C3)C1)C2 | – | – | – | 97.9% | 103% | 97% | 69.2% | 112% | 100% | inactive
CN[C@@H](C)C(=O)N[C@H]1CN(C(=O)CC(C)C)CC[C@H]2CC[C@@H](C(=O)NC(c3ccccc3)c3ccccc3)N2C1=O | – | – | – | 69.1% | 55% | 27.9% | 72.2% | 19.5% | 9.02% | inactive
CC(C)[C@H](CO)Nc1nc(Nc2ccc(C(=O)O)c(Cl)c2)c2ncn(C(C)C)c2n1 | 41.8% | 35.2% | 28.6% | 29.4% | 51% | – | 18.3% | 9.58% | 5.62% | inactive

— PubChem BioAssay (NCATS)
